Screening results: PubChem BioAssay, several laboratories
In the library only some 3.3% were active in any assay of this set; here they are far more common.
BoNT F protease = inhibitors of Botulinum neurotoxin F light chain protease. Multiplex microsphere protease cleavage assay, flow cytometry. inhibition, % at 10 µM. 360,000 compounds, 0.22% hits. AID 588497; in the data active = inhibition above about 35%, passing the limit was not always enough; inconclusive = no clear call, values can overlap the other calls
Autofluor counter = counter-screen for toxin protease inhibitors: compound fluorescence | fluorescence intensity (concentration not given with the values) | 360,000 compounds, 3.1% hits | compound autofluorescence counterscreen, microsphere flow cytometry; stronger effect = higher value; in the data active = fluorescence intensity above about 16000; inconclusive = no clear call, values can overlap the other calls
BoNT A protease = inhibitors of Botulinum neurotoxin A light chain protease; inhibition, % at 10 µM; 360,000 compounds, 0.17% hits; AID 588499; multiplex microsphere protease substrate cleavage, flow cytometry
MazEF act = MazEF (E. coli) toxin RNase activation | activation, % at 20 µM | AID 504720 | P0AE70 | 350,000 compounds, 0.32% hits | FAM/BHQ RNA-DNA oligo cleavage fluorescence, 5 h; in the data active = activation above about 50%
PriA SSB inh = inhibitors of Klebsiella pneumoniae PriA binding to SSB C-terminal tail. AlphaScreen SSBct-PriA binding, biotinylated peptide. 430,000 compounds, 0.6% hits. inhibition, % at 33 µM; in the data active = inhibition mostly above about 37%, no sharp cut-off; inactive = mostly below about 20%
Anthrax LF prot = blocks Bacillus anthracis lethal factor protease; multiplex microsphere protease cleavage assay, LF; inhibition, % at 10 µM; 360,000 compounds, 0.12% hits; AID 588501
Hits are given with their value; - = inactive; ? = inconclusive; . = no result given. Cut-off read from the data, not from the text of the source, unless noted: active = inhibition above about 30%; inconclusive = no clear call, values can overlap the other calls; inactive = below that.

SMILES | BoNT F protease | Autofluor counter | BoNT A protease | MazEF act | PriA SSB inh | Anthrax LF prot
O=[N+]([O-])c1ccc(-c2nc(Nc3cccc(O)c3)c3ccccc3n2)cc1 | - | - | - | 123 | - | -
CCCN1CCN(C(c2cc3cc(OCC)ccc3[nH]c2=O)c2nnnn2C2CCCCC2)CC1 (configuration not stated) | - | 22710 | ? | - | - | -
CC(=O)Nc1ccc(S(=O)(=O)N2CC(c3nc(-c4ccco4)no3)C2)cc1 | . | . | . | . | - | .
Cn1c(=O)c2c(SCC(=O)Nc3cc(C(F)(F)F)ccc3Cl)nc(-c3cccs3)nc2n(C)c1=O | . | . | . | . | - | .
CC(C)(C)c1cc(NC(=O)CSc2nnc(-c3ccccc3)o2)cc(C(C)(C)C)c1 | . | . | . | . | - | .
COc1ccccc1NC(=O)CSc1nc2n[nH]c(C)c2c(=N)n1-c1ccccc1Cl | - | 22575 | - | - | - | -
O=c1[nH]c(-c2ccccn2)nc(C(F)(F)F)c1Br | - | - | - | - | 83 | -
CC(C)(C)C(=O)N1CCc2ccc(NC(=O)C34CC5CC(CC(C5)C3)C4)cc21 | . | . | . | . | - | .
CCOC(=O)c1cnn(CCOC(=O)Cc2cccs2)c1NC(=O)Cc1cccs1 | - | 22856 | - | - | - | -
COc1ccc(-n2c(=O)cc(N3CCOCC3)[nH]c2=O)cc1 | - | 19939 | - | - | - | -
O=C(Nc1ccc(N2CCN(C(=O)c3ccccc3)CC2)cc1)c1ccc(Br)o1 | - | - | - | - | - | -
CCOC(=O)c1ccc(NC(=O)N(CC)CC)cc1 | - | 20244 | ? | - | - | -
CCC1Nc2ccccc2-c2nnc(SC)nc2O1 (configuration not stated) | - | - | - | - | - | -
O=C(NC1CCCCC1)c1ccc(Br)o1 | - | - | - | - | - | -
COc1ccc(-c2nnc(NC(=O)Cc3ccc(C)cc3C)o2)c(OC)c1 | . | . | . | . | - | .
O=C1N=C(N2CCCC2)S/C1=C\C=C\c1ccccc1 | 41 | - | - | - | - | -
Cc1cc(C)c(S(=O)(=O)N2CCN=C2c2ccccc2)cc1C | - | 22172 | - | - | - | -
COc1ccc2c(c1)[nH]c1c(N3CCSCC3)ncnc12 | - | - | - | - | - | -
O=[N+]([O-])c1ccc(C=NNc2ccnc3cc(Cl)ccc23)o1 | . | . | . | . | 59 | .
Cc1ccccc1CNc1ccc(C(CC(N)=O)NC(=O)c2ccc(Br)cc2)cc1[N+](=O)[O-] (configuration not stated) | - | - | - | 81 | - | -
CC1=CC(=NNc2ccccc2[N+](=O)[O-])CC(C)(C)C1 | . | . | . | . | 117 | .
CCc1ccc(Nc2n[n+](-c3ccccc3)c(-c3ccc(OCc4ccccc4)cc3)s2)cc1 | - | - | - | - | - | -
O=C(NC1(C(F)(F)F)C(=O)Nc2c1c(=O)[nH]c(=O)n2Cc1ccccc1)c1ccc(Cl)cc1 (configuration not stated) | - | 16519 | - | - | - | -
CCCOc1ccc(C(O)=C2C(=O)C(=O)N(CCCOC)C23C(=O)N(C)c2ccccc23)cc1 (configuration not stated) | . | . | . | . | - | .
O=S(=O)(c1ccc(F)cc1)N1CCC(N2CCCCCC2)CC1 | - | 16305 | - | - | - | -
SMILES | BoNT F protease | Autofluor counter | BoNT A protease | MazEF act | PriA SSB inh | Anthrax LF prot
COCCNC(=O)Cn1nc2c(c1NC(=O)Cc1noc3ccccc13)CSC2 | . | . | . | . | - | .
CC1CN(S(=O)(=O)N(C)C)CCN1S(=O)(=O)N(C)C (configuration not stated) | - | 19855 | - | - | - | -
CCCCOC(=O)c1ccc(NC(=O)CSC2=Nc3ccccc3C3CC=NN23)cc1 (configuration not stated) | - | 22279 | - | - | - | -
CC(C)(C)Cc1nc(-c2ccc(Cl)cc2)no1 | - | 21458 | - | - | - | -
Cc1c(NC(=O)CSc2nccn2C)c(=O)n(-c2ccccc2)n1C | - | 16417 | ? | - | - | -
Cc1c2cc(O)c(=O)cc-2oc2cc(O)c(O)cc12 | - | 17336 | - | 410 | - | -
Cc1ccccc1C(=O)NC1CCN(Cc2nnnn2Cc2ccccc2)CC1 | - | - | - | - | - | -
Cc1nnc(SCC(=O)c2ccc3c(c2)OCCO3)s1 | . | . | . | . | - | .
Cc1nnc(-c2cccc(Br)c2)c2cn(-c3cccc(Br)c3)nc12 | - | 34824 | - | - | - | -
O=C(Cc1csc(SCC(=O)Nc2ccc(F)cc2)n1)NCC1CCCO1 (configuration not stated) | . | . | . | . | - | .
CCS(=O)(=O)Nc1cccc(C2=NN(S(=O)(=O)c3ccccc3)C(c3cccs3)C2)c1 (configuration not stated) | - | 22079 | - | - | - | -
Nc1ccc2c3c(cccc13)-c1ccccc1-2 | - | - | - | - | - | -
COc1ccc(NC(=O)C2C3C=CC(C3)C2C(=O)NCc2ccco2)cc1 (configuration not stated) | - | 16864 | - | - | - | -
O=C(Cn1c(=O)n(Cc2cccs2)c(=O)c2ncccc21)Nc1ccc2c(c1)OCO2 | . | . | . | . | - | .
Cc1cccc(NC(=O)CSc2nnc(-c3ccc(S(=O)(=O)N4CCOCC4)cc3)n2C)c1 | - | 16637 | - | - | - | -
O=C(NCCn1nc(-n2cncn2)ccc1=O)C1CCN(c2ccc(-n3cccn3)nn2)CC1 | . | . | . | . | - | .
COc1cc(S(=O)(=O)N2CCOCC2)ccc1NC(=O)COC(=O)c1cc(OC)c(OC)c(OC)c1 | - | - | - | - | - | -
Nc1ccccc1Nc1cc(-c2ccccc2)nn1-c1ccccc1 | - | - | - | - | 60 | -
Cc1cc(=O)[nH]c2c1c(C)nn2C1CCCC1 | - | 18691 | - | - | - | -
CCCC(=O)Nc1c2c(nn1-c1ccc(F)cc1)CS(=O)(=O)C2 | - | - | - | - | - | -
O=C(Nc1ccc(Cl)c(Cl)c1)N1CCC(n2ccnn2)CC1 | . | . | . | . | - | .
O=C(Nc1cnccn1)C1c2ccccc2Oc2ccccc21 | - | 19665 | - | - | - | -
CN(C)S(=O)(=O)c1ccc(C(=O)N2CCC(CSc3nccn3C)CC2)cc1 | . | . | . | . | - | .
O=C(NCCc1ccccc1)/C(=C\c1ccc([N+](=O)[O-])cc1)NC(=O)c1ccc(Br)cc1 | - | - | - | - | - | -
O=C(NC1(C(F)(F)F)C(=O)Nc2c1c(=O)[nH]c(=O)n2Cc1ccccc1)c1ccc(Cl)cc1Cl (configuration not stated) | - | 16727 | - | - | - | -
SMILES | BoNT F protease | Autofluor counter | BoNT A protease | MazEF act | PriA SSB inh | Anthrax LF prot
COC(=O)C(C)NC(=O)c1ccc(C(C)(C)C)cc1 (configuration not stated) | - | - | - | - | - | -
Clc1cccc(/C(Cc2nc3ccccc3[nH]2)=N\Nc2ccccc2)c1 | - | - | - | 61 | . | -
O=C(O)Cc1csc(SCC(=O)c2ccc(F)cc2)n1 | . | . | . | . | - | .
CCOC(=O)C(CC)Sc1ncnc2nc[nH]c12 (configuration not stated) | - | - | - | - | - | -
CCn1c(NC(=O)c2ccco2)c(-c2ccccc2Cl)c(=O)c2ccccc21 | - | 23199 | - | - | - | -
O=c1cccnn1CCNS(=O)(=O)CCc1ccccc1 | . | . | . | . | - | .
CC1SC(c2cccc(Cl)c2)NC1=O (configuration not stated) | - | 24188 | - | - | - | -
CCCn1c(SCC(=O)Nc2ccccc2C(=O)OC)nc2c1c(=O)n(C)c(=O)n2C | - | 20496 | - | - | - | -
CN1CCN(c2nc(-c3ccco3)cc(C(F)(F)F)n2)CC1 | - | 17518 | - | - | - | -
C[C@](O)(CNC(=O)NCc1ccccc1)C1CC1 | . | . | . | . | - | .
CN(C)S(=O)(=O)NCCn1nc(-c2ccco2)ccc1=O | . | . | . | . | - | .
